Screening data (PubChem)
A selection: hits, their analogues and other compounds. The true share with any hit is near 19%.
TDP1 cell noCPT = qHTS for Inhibitors of human tyrosyl-DNA phosphodiesterase 1 (TDP1): qHTS in cells in absence of CPT; actives 15% (n = 420,000); Potency, µM (doses to about 46.2 µM), for inactives: at the highest dose activity change, negative = growth inhibition, usual class: inhibitors; DT40 Tdp1-/- hTDP1 cells, no CPT, ATP luminescence, 48 h; AID 686978, 2013; note: potency is the fitted concentration of half-maximal effect; nearly all actives have a fitted effect of over 55% in size
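A cellular qHTS used chicken DT40 cells lacking endogenous Tdp1 but carrying stably transfected human TDP1. Compounds were applied without camptothecin, and cell growth kinetics were judged by ATP-dependent luminescence after ≥48 hr.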
IL1B secr inh = inflammasome signaling inhibition, IL-1 beta readout; AID 743279; actives 4.7% (n = 360,000); activity change, % at 57.5 µM; THP-1 LPS/ATP IL-1B secretion, AlphaLISA, 16 h; active compounds read low; in the data active = activity change below about -50%; inconclusive = mostly about -30% to -49%
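THP-1 cells pretreated 1 hr with compounds (up to 57.5 uM final), then stimulated with LPS (250 ng/mL final) plus ATP (1.25 mM final); secreted IL-1B measured by AlphaLISA after 16 hr, decreased signal indicating inhibition.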
HT1080NT lethal = kills 2HG-producing HT-1080-NT fibrosarcoma cells | actives 1.6% (n = 360,000) | HT-1080-NT fibrosarcoma viability, CellTiter-Glo ATP luminescence, 48 h | Potency, µM (series often up to 46.1 µM), without a hit: at the highest dose activity, negative = less viability, hits mostly cytotoxic;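 note: NT is the 2HG producing partner of a matched IDH1 knockdown line; potency is the fitted concentration of half-maximal effect; 0% = DMSO-treated cells and -100% = media-only wells without cells; nearly all actives have a fitted effect of over 55% in size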
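Compounds were tested in concentration-response format on HT-1080-NT cells for 48 hours at 37 degrees C. Cell viability came from CellTiter-Glo luminescence; curves were classified by r2, response magnitude and activity.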
TDP1 cell CPT = DT40-hTDP1 cell growth loss with CPT. chicken DT40 Tdp1-/-;hTDP1 cells + 20 nM CPT, ATP luminescence, 48 h. actives 12% (n = 420,000). Potency, µM (titrated, usually from 46.2 µM), inactives show top-dose activity change, negative = growth inhibition, hits mostly inhibitors. AID 686979; note: potency is the fitted concentration of half-maximal effect; nearly all actives have a fitted effect of over 55% in size
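Cell growth measured by CellTiter-Glo luminescence after a minimum 48 h, 37 C compound exposure with 20 nM CPT in Tdp1-knockout DT40 cells stably expressing hTDP1, seeded 400/well; qHTS titration format.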
HT1080 IDH1KD tx = kills HT-1080 cells with IDH1 knockdown; HT-1080 IDH1 knockdown viability, ATP luminescence, 48 h; Potency, µM (doses to about 46.1 µM), inactives show at the top dose activity, negative = toxicity, usual class: cytotoxic; actives 2% (n = 360,000); AID 686971;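 note: potency is the fitted concentration of half-maximal effect; 0% = DMSO wells and -100% = cell-free medium wells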
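Using the IDH1-knockdown HT-1080 line run in the same batch and compound series as the NT line, viability after 48 h at 37 °C was determined by CellTiter-Glo luminescence and expressed as % activity.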
* hit, by the source's call; i = inactive; u = inconclusive; x = not tested or not shown; [ ] = remark or other dose. Unless noted, calls come from the whole dose curve; as a rule, active = well fitted curve in the direction sought with a large enough effect; inconclusive = small, poorly fitted or top-dose-only effect, or another doubt; inactive = no such curve, though single readings can be large; an effect the other way counts as inactive or inconclusive. Unless noted, % is set by controls: 0 for no effect and ±100 for the full control effect.

SMILES	TDP1 cell noCPT	IL1B secr inh	HT1080NT lethal	TDP1 cell CPT	HT1080 IDH1KD tx
OC[C@@H]1CN(Cc2ccc(-c3ccccc3)cc2)C[C@H](n2cnc3c(NCc4ccc(F)cc4)ncnc32)O1	3.7µM*	-7	18µM*	4.1µM*	u
CCOC(=O)C1C(=O)CC(C)(O)C(C(=O)OCC)C1/C=C/c1ccccc1 (centres undefined)	-13%	14	1%	-24%	-1%
CC/C=C\C[C@H]1C(=O)CC[C@@H]1CC(=O)O	0%	x	x	0%	x
O=C(/C=C/c1ccccc1O)c1ccccc1	15µM*	-54*	22%	21µM*	-14%
CCCCCn1c(=O)[nH]c2cc(C(=O)N3CCN(c4ccc(C(C)=O)cc4)CC3)ccc2c1=O	15µM*	-21	-17%	15µM*	-28%
O=C(NCc1cccs1)c1ccc(CSc2nc3cccnc3n2Cc2ccccc2F)cc1	23µM*	x	x	u	x
CCOC(=O)c1cnc2ccc(OC)cc2c1NCCc1ccc(OC)c(OC)c1	7.3µM*	-90*	3%	6.5µM*	7%
CN(Cc1ccccc1)S(=O)(=O)c1cccc(C(=O)O)c1	-5%	0	21%	4%	13%
CC1(C(=O)NS(=O)(=O)C2CC2)CCCN(C(=O)c2ccc(F)cc2Cl)C1 (centres undefined)	1.5µM*	29	15%	u	20%
Clc1ccc(Cn2cnc3ccccc32)cc1	u	-26	-26%	u	u
O=S(=O)(Cc1ccccc1)Oc1ccccc1	12%	9	20%	10%	10%
CS(=O)(=O)N1CCC2(CCCN(c3ccccn3)C2)CC1	-26%	x	x	-25%	x
Cc1ccc(-c2ccc(=O)n(CC(=O)Nc3ccc(F)c(Cl)c3)n2)cc1C	-1%	x	x	-11%	x
CCCOc1ccccc1OCC(=O)N1CCN(S(=O)(=O)c2ccc(Cl)cc2)CC1	-13%	-3	0%[9.24 µM]	-26%	-11%
Cc1ccc(NC(=O)c2cc(S(=O)(=O)N3CCOCC3)cn2C)cc1F	2%	-3	29%	8%	2%
Cc1ccccc1C(C(=O)NCc1ccccc1)N(Cc1ccco1)C(=O)c1ccccn1 (centres undefined)	15µM*	-15	-9%	u	9%
Cc1ccc(S(=O)(=O)NCC(=O)OCCOc2cccc(Cl)c2)cc1	5%	0	11%	-11%	5%
COc1ccccc1Nc1nn2c(=O)c3ccc(C(=O)NCCC4=CCCCC4)cc3nc2s1	3.3µM*	x	x	1.5µM*	x
CCCOc1ccc(-c2nc[nH]c2[N+](=O)[O-])cc1	-4%	-9	3%	-8%	22%
C[C@H]1CN([C@@H](C)CO)S(=O)(=O)c2ccc(/C=C/c3ccccc3)cc2O[C@H]1CN(C)C(=O)NC1CCCCC1	18µM*	-55*	u	u	u
CC1(C)C2CC=C(/C=N/NC(=O)c3ccccc3Br)C1C2 (centres undefined)	u	5	0%	u	-7%
COc1ccc(-c2noc(CCC(=O)N3CCN(c4cccc(OC)c4)CC3)n2)cc1	16µM*	-18	-7%	u	-5%
COc1cccc(Cn2cnc3c(sc4nc(C)cc(C)c43)c2=O)c1	-19%	5	-25%	-11%	-20%
CCCCCCN1C[C@@H](O)[C@H](n2cc(-c3ccc(F)cc3)nn2)C[C@@H]1c1ccc(C)cc1	21µM*	3	8%	u	7%
CCN(CC)C(=O)C(C)N(C#N)c1nc(Cl)nc(N(C)C)n1 (centres undefined)	10%	-98*	18%	3%	-6%
SMILES	TDP1 cell noCPT	IL1B secr inh	HT1080NT lethal	TDP1 cell CPT	HT1080 IDH1KD tx
C=CCn1c(C)cc(C2=NNC(=Nc3ccc(C)cc3)SC2)c1C	u	-4	-13%	u	0%
O=C(Nc1ccc(Oc2cccnc2)cc1)C1CCN(Cc2cc(Cl)ccc2O)CC1	13µM*	-4	u	8.2µM*	u
CC(=O)N(C(C)=O)c1ncnc2c1c(-c1ccc(Cl)cc1)nn2C(C)(C)C	18µM*	-83*	u	u	15µM*
COc1ccc(C(=O)NCCCN2CCCC2=O)cc1	-2%	30	16%	-3%	6%
CCOC(=O)c1ccccc1NC(=O)COC(=O)c1ccc(C)c(S(=O)(=O)N2CCOCC2)c1	-14%	2	13%	-6%	13%
O=C(CN1C2CCCC1CC(NC(=O)C1CCCCC1)C2)Nc1ccccc1C(F)(F)F (centres undefined)	15µM*	u	-28%	23µM*	u
CCOC(=O)N1CCN(C(=O)CSc2nc3c([nH]c4ccccc43)c(=O)n2CCOC)CC1	18µM*	i	-4%	u	-21%
Cc1noc(C)c1-c1cc(NCc2ccccc2)ncn1	23µM*	x	x	u	x
COCCCNc1nc2nonc2nc1N1CCC(C(C)N2CCOCC2)CC1 (centres undefined)	6%	12	2%	0%	1%
O=C(Nc1nc(-c2ccc(Br)cc2)cs1)c1cccnc1	6%	-16	11%	-2%	-12%
Nc1ccc(Oc2ccc([N+](=O)[O-])cc2[N+](=O)[O-])cc1	u	4	-15%	18µM*	u
CCN(C(=O)C1CCN(S(=O)(=O)c2c(C)noc2/C=C/c2ccc(C)cc2)CC1)c1cccc(C)c1	u	x	x	1%	x
COc1cc(SC)ccc1C(=O)NCCOc1ccc(F)cc1	16µM*	-7	1%	u	3%
CC(C)[C@@H](C(=O)N[C@@H](C(=O)O)c1ccccc1)N1C(=O)N2CCc3c([nH]c4ccccc34)[C@@]2(C)C1=O	-4%	21	4%	-6%	-6%
COCC(=O)N1CCC(c2nc3ccccc3[nH]2)CC1	-12%	4	-2%	-7%	-2%
O=C(Nc1ccc(Cl)cc1)c1ccc2c(=O)n3c(nc2c1)CCCCC3	u	29	-14%	u	-6%
COc1ccc(NC(=O)C2Cc3c(-c4cccc(C(N)=O)c4)ccnc3O2)cc1OC (centres undefined)	7.3µM*	16	u	12µM*	u
CN1C(=O)C2(OCCCO2)c2ccccc21	-2%	0	-3%	28%	-1%
CCOc1ccc(NC(=O)CN2CCN(CC(=O)Nc3ccc(Cl)c(C(F)(F)F)c3)CC2)cc1	9.2µM*	-59*	u	12µM*	u
CNc1ccccc1C(C)(C)c1cc(-c2cccc(OC)c2)no1	5.2µM*	7	-12%	4.6µM*	u
O=C(CNC(=O)c1ccccc1Br)N/N=C/c1ccco1	-9%	-11	4%	4%	-1%
